The results in this text go back to the supplement of paper PMC12494721.

Counter-ions that a name gives are not always drawn.

Common to all, as to settings: incubation time: 27 h, anaerobic, 37 °C
In assay [1] the test system is Clostridium sporogenes DSM 1664. Briefly: growth (OD595) fold change vs plate DMSO controls (fold change (ratio)); higher = more growth. The method in brief:
(§1)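 The reported measure is growth: the fold change against the median of DMSO controls on the plate. Absorbance at 595 nm from anaerobic 96-well mGAM cultures grown for 27 h at 37 °C was blank-subtracted, corrected for background with 20 µM compound solutions in water, and converted to OD with a calibration factor of 5. Fold changes above 1.5 appear as NA, and values are the mean of 2 biological replicates.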

For assay [2], the system named is Escherichia coli IAI1. The assay is described as above. The method in brief: as §1
The test system of assay [3] is Klebsiella aerogenes DSM 30053. The description is as above. The method in brief:
as §1

In assay [4] the test system is Ruminococcus gnavus DSM 108212. Described as above. In short, it runs like this:
as §1

Assay [5] deals with Klebsiella aerogenes DSM 30053. Briefly: fold change of Histamine concentration vs plate DMSO controls (fold change (ratio)); higher = more amine produced, active = hit call of the paper (significant change in both replicates, either direction). In short, it runs like this:
(§2)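 Extracts of whole anaerobic mGAM cultures were analysed for amines by LC–triple-quadrupole MS with dynamic MRM and external calibration curves, with drift corrected within batch. Four gut strains were grown at 37 °C for 27 h in 80 µL wells with compounds at 20 µM final, sweeteners at 50 µM final. Each value expresses fold change over plate DMSO controls. The average of 2 biological replicates is shown.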

Assay [6] has as its system Ruminococcus gnavus DSM 108212. The experiment in a line: fold change of Tryptamine concentration vs plate DMSO controls (fold change (ratio)); higher = more amine produced, active = hit call of the paper (significant change in both replicates, either direction). The method in brief:
as §2

The test system of assay [7] is Escherichia coli IAI1. The experiment in a line: fold change of Putrescine concentration vs plate DMSO controls (fold change (ratio)); higher = more amine produced, active = hit call of the paper (significant change in both replicates, either direction). The method in brief: as §2
The subject of assay [8] is Klebsiella aerogenes DSM 30053. The assay is described as above. The method in brief:
as §2

The subject of assay [9] is Escherichia coli IAI1. Briefly: fold change of Cadaverine concentration vs plate DMSO controls (fold change (ratio)); higher = more amine produced, active = hit call of the paper (significant change in both replicates, either direction). In short, it runs like this:
as §2

The subject of assay [10] is Klebsiella aerogenes DSM 30053. The description is as above. In short, it runs like this: as §2
The test system of assay [11] is Ruminococcus gnavus DSM 108212. The experiment in a line: fold change of 2-Phenylethylamine concentration vs plate DMSO controls (fold change (ratio)); higher = more amine produced, active = hit call of the paper (significant change in both replicates, either direction). The method in brief:
as §2

The subject of assay [12] is Clostridium sporogenes DSM 1664. The experiment in a line: fold change of Tryptamine concentration vs plate DMSO controls (fold change (ratio)); higher = more amine produced, active = hit call of the paper (significant change in both replicates, either direction). In short, it runs like this:
as §2

For the molecule `OC(c1cc(C(F)(F)F)nc2c(C(F)(F)F)cccc12)C1CCCCN1` (stereo not given) [Mefloquine hydrochloride] (20 µM), the growth in assay [1] is 0.869; in the assay on Escherichia coli IAI1 [2], 0.858; in assay [3], 0.808; in assay [4], 1.
Regarding `CCn1cc(C(=O)O)c(=O)c2cc(F)c(N3CCN(C)CC3)cc21` [Pefloxacin] (20 µM), the growth in the assay on Escherichia coli IAI1 [2] turned out to be 0.0501; in assay [3], 0.198; in [4], 1.13. Moreover, the “fold change of Histamine concentration” value in [5] is 0.127 (active). The “fold change of Tryptamine concentration” value in assay [6] was 0.915 (inactive). Besides, the entries for the “fold change of Putrescine concentration” value (in the assay with Escherichia coli IAI1 [7]; in assay [8]) were 0.793 (inactive) and 1.05 (inactive), respectively. Moreover, the “fold change of Cadaverine concentration” value in the assay with Escherichia coli IAI1 [9] was 0.204 (active); in assay [10] it was 0.972 (inactive). Also, in assay [11], the “fold change of 2-Phenylethylamine concentration” value is 0.91 (inactive).
Consider `Cc1noc(NS(=O)(=O)c2ccc(N)cc2)c1C` [Sulfisoxazole] (20 µM), for which the values for the growth (in the assay with Escherichia coli IAI1 [2]; in assay [3]; in assay [4]) were 1.03, 1.02 and 1.13, respectively. Further, the “fold change of Histamine concentration” value in assay [5] is 1.07 (inactive). Further, the “fold change of Tryptamine concentration” value in assay [6] was 1.01 (inactive). The “fold change of Putrescine concentration” value was 1.03 (inactive) with Escherichia coli IAI1 [7] and 1.02 (inactive) in assay [8]. The “fold change of Cadaverine concentration” value in the assay with Escherichia coli IAI1 [9] is 1.04 (inactive); in assay [10] it was 1.01 (inactive). In assay [11], the “fold change of 2-Phenylethylamine concentration” value was 1 (inactive).
For the molecule `COc1ccc(CCN(C)CCCC(C#N)(c2ccc(OC)c(OC)c2)C(C)C)cc1OC` (stereo not given) [Verapamil hydrochloride] (20 µM), the growth with Escherichia coli IAI1 [2] came out at 1.13; in assay [3] it was 0.758; in assay [4], 1.01. The “fold change of Histamine concentration” value in [5] is 0.942 (inactive). Further, in assay [6], the “fold change of Tryptamine concentration” value is 0.992 (inactive). The “fold change of Putrescine concentration” value with Escherichia coli IAI1 [7] was 1.05 (inactive); in assay [8] it was 0.906 (inactive). Besides, the “fold change of Cadaverine concentration” value was 0.978 (inactive) in the assay with Escherichia coli IAI1 [9] and 0.972 (inactive) in assay [10]. Besides, the “fold change of 2-Phenylethylamine concentration” value in assay [11] was 0.95 (inactive).
With `CN(C)CCCN1c2ccccc2CCc2ccccc21` [Imipramine hydrochloride] (20 µM), the growth was 1.15 in the assay with Escherichia coli IAI1 [2], 1.08 in assay [3] and 1.34 in assay [4]. The “fold change of Histamine concentration” value in assay [5] was 0.866 (inactive). The “fold change of Tryptamine concentration” value in assay [6] is 0.975 (inactive). The “fold change of Putrescine concentration” value in the assay with Escherichia coli IAI1 [7] is 1.02 (inactive); in assay [8] it was 0.943 (inactive). Also, the entries for the “fold change of Cadaverine concentration” value (with Escherichia coli IAI1 [9]; in assay [10]) were 0.976 (inactive) and 1.03 (inactive), respectively. Also, in assay [11], the “fold change of 2-Phenylethylamine concentration” value is 0.963 (inactive).
As for `CN(CCOc1ccc(NS(C)(=O)=O)cc1)CCc1ccc(NS(C)(=O)=O)cc1` [Dofetilide] (20 µM), the growth was 0.972 with Escherichia coli IAI1 [2], 1.03 in assay [3] and 0.827 in [4]. Besides, the “fold change of Histamine concentration” value in [5] is 1 (inactive). Besides, the “fold change of Tryptamine concentration” value in [6] is 1.04 (inactive). The figures for the “fold change of Putrescine concentration” value (in the assay with Escherichia coli IAI1 [7]; in assay [8]) were 0.989 (inactive) and 0.984 (inactive), respectively. In addition, the “fold change of Cadaverine concentration” value in the assay on Escherichia coli IAI1 [9] was 1.05 (inactive); in assay [10], 1 (inactive). Moreover, in assay [11], the “fold change of 2-Phenylethylamine concentration” value was 0.998 (inactive).
As to `COc1c(N2C[C@@H]3CCCN[C@@H]3C2)c(F)cc2c(=O)c(C(=O)O)cn(C3CC3)c12` [Moxifloxacin] (20 µM), the growth in the assay with Escherichia coli IAI1 [2] is 0.0497; in assay [3] it was 0.193; in assay [4], 0.00485. Moreover, the “fold change of Histamine concentration” value in [5] is 0.256 (active). Besides, in assay [6], the “fold change of Tryptamine concentration” value was 0.205 (active). In addition, the “fold change of Putrescine concentration” value in the assay with Escherichia coli IAI1 [7] was 0.828 (inactive); in assay [8], 0.915 (inactive). The “fold change of Cadaverine concentration” value was 0.236 (active) in the assay on Escherichia coli IAI1 [9] and 0.982 (inactive) in assay [10]. In assay [11], the “fold change of 2-Phenylethylamine concentration” value was 0.215 (active).
`O=C1C(=O)c2ccccc2C(O)=C1C1CCC(c2ccc(Cl)cc2)CC1` (stereo not given) [Atovaquone] (20 µM): the growth in assay [1] worked out at 1.24; in the assay on Escherichia coli IAI1 [2], 1.02; in assay [3], 1.07. Also, the “fold change of Histamine concentration” value in assay [5] was 1.01 (inactive). For the same molecule, the “fold change of Tryptamine concentration” value in assay [12] was 0.793 (inactive); in assay [6], 0.753 (active). In addition, the “fold change of Putrescine concentration” value with Escherichia coli IAI1 [7] is 0.973 (inactive); in assay [8], 1.03 (inactive). In addition, the results for the “fold change of Cadaverine concentration” value (with Escherichia coli IAI1 [9]; in assay [10]) were 0.989 (inactive) and 1 (inactive), respectively. Besides, in [11], the “fold change of 2-Phenylethylamine concentration” value was 0.747 (active).
For `CC[C@]12CCCN3CCc4c(n(c5ccccc45)[C@@](O)(C(=O)OC)C1)[C@@H]32` [Vincamine] (20 µM), the growth with Escherichia coli IAI1 [2] turned out to be 1.01; in assay [3], 1.05; in assay [4] it was 0.949. Also, the “fold change of Histamine concentration” value in [5] is 1.01 (inactive). Further, the “fold change of Tryptamine concentration” value in assay [6] was 0.973 (inactive). The “fold change of Putrescine concentration” value in the assay on Escherichia coli IAI1 [7] was 0.996 (inactive); in assay [8] it was 1 (inactive). The “fold change of Cadaverine concentration” value was 1.02 (inactive) in the assay on Escherichia coli IAI1 [9] and 0.99 (inactive) in [10]. Further, in [11], the “fold change of 2-Phenylethylamine concentration” value was 0.942 (inactive).
For the molecule `Cc1nnc(SCC2=C(C(=O)O)N3C(=O)[C@@H](NC(=O)Cn4cnnn4)[C@H]3SC2)s1` [Cefazolin sodium salt] (20 µM), the growth with Escherichia coli IAI1 [2] is 0.0255; in assay [3], 1.13; in [4] it was 0.0483. In [5], the “fold change of Histamine concentration” value was 0.645 (inactive). Moreover, the “fold change of Tryptamine concentration” value in [6] is 0.0727 (active). Also, the “fold change of Putrescine concentration” value in the assay on Escherichia coli IAI1 [7] is 0.16 (active); in assay [8], 1.03 (inactive). Also, the entries for the “fold change of Cadaverine concentration” value (with Escherichia coli IAI1 [9]; in assay [10]) were 0.613 (active) and 1.05 (inactive), respectively. Further, the “fold change of 2-Phenylethylamine concentration” value in assay [11] was 0.0761 (active).
On to `Cc1cnc(NC(=O)C2=C(O)c3ccccc3S(=O)(=O)N2C)s1` [Meloxicam] (20 µM), for which the growth in the assay with Escherichia coli IAI1 [2] worked out at 0.997; in assay [3], 0.98; in [4], 0.801. For the same molecule, the “fold change of Histamine concentration” value in [5] is 1.03 (inactive). For the same molecule, the “fold change of Tryptamine concentration” value in assay [6] is 1.02 (inactive). The “fold change of Putrescine concentration” value in the assay on Escherichia coli IAI1 [7] was 1.04 (inactive); in assay [8] it was 0.995 (inactive). The “fold change of Cadaverine concentration” value is 0.959 (inactive) with Escherichia coli IAI1 [9] and 0.996 (inactive) in [10]. Also, in assay [11], the “fold change of 2-Phenylethylamine concentration” value was 1.03 (inactive).
